# Assay results reported in PubChem BioAssay.
# For part of these data: Entries with a potency or affinity are not part of this list. The list shows a part of the results. The source made the active and inactive calls.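 The calls were made as follows, unless noted: active = fitted half-maximal concentration within 10 nM to 100 µM, steepness 0.5 to 2, significant signal drop, low assay interference; inactive = the rest.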
# Columns and labels:
# [1] = target: Cell division control protein 42 homolog (Homo sapiens) (UniProt P60953); assay: activated mutant Cdc42 GTP-binding inhibitors, dose response, biochemical, multiplex bead flow cytometry, Bodipy-FL-GTP (AID 1333;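 active = fitted half-maximal concentration within the tested dose range, moderate curve steepness, a statistically real signal drop, and little compound fluorescence or tag-binding interference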)
# [2] = target: Cell division control protein 42 homolog (Homo sapiens) (UniProt P60953); assay: wildtype Cdc42 GTP-binding inhibitors, dose response, biochemical, multiplex bead flow cytometry, Bodipy-FL-GTP (AID 1334;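 active = fitted half-maximal concentration within the tested range, moderate curve steepness, significant signal drop, and little compound fluorescence or bead-linkage interference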); details: bead-based flow cytometry, Bodipy-FL-GTP binding to GST-Cdc42; at 100 µM (top of the series) unless noted
# [3] = target: GTPase HRas (Homo sapiens) (UniProt P01112); assay: inhibitors of GTP binding to wildtype Ras, dose response, biochemical, multiplex bead flow cytometry (AID 1335); details: bead-based flow cytometry, Bodipy-GTP binding to GST-Ras; at 100 µM (top of the series) unless noted
# [4] = test system: Ras-related protein Rab-7a (dog), GTP binding; assay: Rab7 GTP binding inhibitors, potency, dose response, biochemical, wildtype, multiplex bead flow cytometry (AID 1336; call rule not given here)
# [5] = target: Ras-related C3 botulinum toxin substrate 1 (Homo sapiens) (UniProt P63000); assay: wildtype Rac1 GTP binding inhibitors, dose response, biochemical, multiplex bead flow cytometry (AID 1340;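 active = dose curve with midpoint inside tested range, moderate steepness, plateau gap beyond fit error, low compound glow and bead-link interference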); details: GST-Rac1 beads, Bodipy-FL-GTP binding; at 100 µM (top of the series) unless noted
# [6] = target: GTPase HRas (Homo sapiens) (UniProt P01112); assay: activated Ras mutant GTP binding inhibitors, dose response, biochemical, multiplex bead flow cytometry (AID 1341;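 active = dose-response curve with midpoint inside the tested range, moderate steepness, significant amplitude and little compound fluorescence or bead-attachment interference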;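 also: GST-tagged constitutively activated Ras mutant immobilized on beads and multiplexed with other GTPases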)
# [7] = target: Regulator of G-protein signaling 16 (Homo sapiens) (UniProt O15492); assay: modulators of RGS–Galpha-o binding, primary screen, biochemical, multiplexed beads, flow cytometry, RGS4/7/8/16/19 (AID 1504); details: multiplexed bead flow cytometry, measured here: RGS16 interaction, at 10 µM;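 also: fluorescently labeled Galpha-o bound to GDP with aluminium fluoride binding biotinylated RGS beads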
# [8] = target: Regulator of G-protein signaling 19 (Homo sapiens) (UniProt P49795); assay: as above; details: multiplexed bead flow cytometry, measured here: RGS19 interaction, at 10 µM
# [9] = target: Regulator of G-protein signaling 7 (Homo sapiens) (UniProt P49802); assay: as above; details: multiplexed bead flow cytometry, measured here: RGS7 interaction, at 10 µM
# [10] = target: Regulator of G-protein signaling 8 (Homo sapiens) (UniProt P57771); assay: as above; details: multiplexed bead flow cytometry, measured here: RGS8 interaction, at 10 µM
# [11] = disruption of biotin probe capture by avidin, counter-screen for RGS protein interaction modulators, biochemical, flow cytometry, bead-based (AID 1783;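 active = inhibition above 50%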;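 also: median green fluorescence of gated singlet beads compared with DMSO control wells; 0% = DMSO wells and 100% = complete loss of bead fluorescence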); details: streptavidin beads, fluorescein-biotin binding; at 10 µM, stronger effect = higher value
# [12] = target: Guanine nucleotide-binding protein G(o) subunit alpha (Homo sapiens) (UniProt P09471); assay: RGS8-Galphao binding modulators, confirmation, biochemical, multiplexed bead flow cytometry, single concentration (AID 1836; in the data active = binding response below about 72% or above about 130%; inactive = in between;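 also: Galphao activated as GDP AlF4 complex before binding bead RGS8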); details: bead-based flow cytometry RGS8-Galphao binding, fluorescence; at 10 µM; actives lie on both sides
# [13] = target: Guanine nucleotide-binding protein G(o) subunit alpha (Homo sapiens) (UniProt P09471); assay: RGS7-Galphao binding modulators, confirmation, biochemical, multiplexed bead flow cytometry, single concentration (AID 1837; in the data active = response below about 75% or above about 130%; inactive = in between;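 also: fluorescent Galphao activated with GDP and aluminum fluoride binding bead-coupled RGS7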); details: bead-based flow cytometry RGS7-Galphao binding; at 10 µM; actives lie on both sides
# [14] = target: Regulator of G-protein signaling 16 (Homo sapiens) + Guanine nucleotide-binding protein G(o) subunit alpha (Homo sapiens) (UniProt O15492+P09471); assay: modulators of RGS16-Galphao protein binding, confirmation, biochemical, single concentration, multiplexed bead flow cytometry (AID 1838; in the data active = response below about 74% or above about 130%; inactive = in between;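 also: Galphao activated as the GDP aluminium fluoride complex binding bead-coupled RGS16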); details: bead-based flow cytometry, at 10 µM, actives lie on both sides
# [15] = target: Guanine nucleotide-binding protein G(o) subunit alpha (Homo sapiens) (UniProt P09471); assay: modulators of RGS4-Galphao protein binding, confirmation, biochemical, single concentration, multiplexed bead flow cytometry (AID 1840; in the data active = binding response below about 74% or above about 130%; inactive = in between); details: at 10 µM, actives lie on both sides
# [16] = target: Guanine nucleotide-binding protein G(o) subunit alpha (Homo sapiens) + Regulator of G-protein signaling 19 (Homo sapiens) (UniProt P09471+P49795); assay: regulators of RGS19-Galphao binding, confirmation, biochemical, single point, multiplexed bead flow cytometry (AID 1841; in the data active = response below about 50% or above about 160%; inactive = in between;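 also: 100% = no compound control and 0% = blank background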); details: bead-based flow cytometry RGS19-Galphao binding; at 10 µM; actives lie on both sides
# Chain of Guanine nucleotide-binding protein G(o) subunit alpha (Homo sapiens) + Regulator of G-protein signaling 19 (Homo sapiens) (P09471 whole entry, looked up): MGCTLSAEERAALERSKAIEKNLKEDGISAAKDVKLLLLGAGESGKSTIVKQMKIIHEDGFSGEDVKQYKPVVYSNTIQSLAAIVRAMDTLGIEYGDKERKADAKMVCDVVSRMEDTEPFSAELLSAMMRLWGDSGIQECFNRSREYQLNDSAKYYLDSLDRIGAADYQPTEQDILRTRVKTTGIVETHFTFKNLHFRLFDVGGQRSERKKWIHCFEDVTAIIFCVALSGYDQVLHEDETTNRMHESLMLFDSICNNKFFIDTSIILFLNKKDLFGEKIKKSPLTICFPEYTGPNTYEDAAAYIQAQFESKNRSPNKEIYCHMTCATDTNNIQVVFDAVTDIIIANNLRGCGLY
# Chain of Guanine nucleotide-binding protein G(o) subunit alpha (Homo sapiens) + Regulator of G-protein signaling 19 (Homo sapiens) (P49795 whole entry, looked up): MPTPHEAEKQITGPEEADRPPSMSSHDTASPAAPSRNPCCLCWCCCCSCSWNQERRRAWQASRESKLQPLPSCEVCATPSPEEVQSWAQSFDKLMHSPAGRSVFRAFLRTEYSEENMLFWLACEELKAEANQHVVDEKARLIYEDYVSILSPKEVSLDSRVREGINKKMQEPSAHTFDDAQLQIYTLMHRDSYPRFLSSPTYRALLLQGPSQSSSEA
# Chain of GTPase HRas (Homo sapiens) (P01112 whole entry, looked up): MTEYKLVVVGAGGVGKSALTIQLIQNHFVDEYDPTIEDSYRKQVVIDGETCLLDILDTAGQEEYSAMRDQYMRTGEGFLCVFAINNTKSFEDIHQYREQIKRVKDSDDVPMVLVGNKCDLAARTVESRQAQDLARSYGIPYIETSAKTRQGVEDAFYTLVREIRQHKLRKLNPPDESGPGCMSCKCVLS
# Chain of Guanine nucleotide-binding protein G(o) subunit alpha (Homo sapiens) (P09471 whole entry, looked up): as the sequence (P09471 whole entry, looked up) above
# Chain of Cell division control protein 42 homolog (Homo sapiens) (P60953 whole entry, looked up): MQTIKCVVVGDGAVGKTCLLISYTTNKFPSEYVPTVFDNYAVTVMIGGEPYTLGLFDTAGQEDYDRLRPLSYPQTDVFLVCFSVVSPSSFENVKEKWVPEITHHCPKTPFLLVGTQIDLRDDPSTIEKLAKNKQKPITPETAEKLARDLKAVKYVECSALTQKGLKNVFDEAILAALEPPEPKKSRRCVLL
# Chain of Regulator of G-protein signaling 16 (Homo sapiens) + Guanine nucleotide-binding protein G(o) subunit alpha (Homo sapiens) (O15492 whole entry, looked up): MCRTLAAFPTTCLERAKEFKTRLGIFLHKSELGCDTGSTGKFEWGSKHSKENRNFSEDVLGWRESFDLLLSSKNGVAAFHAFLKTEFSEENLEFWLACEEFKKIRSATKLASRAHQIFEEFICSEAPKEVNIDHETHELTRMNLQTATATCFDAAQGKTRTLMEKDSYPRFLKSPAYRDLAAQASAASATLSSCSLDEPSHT
# Chain of Regulator of G-protein signaling 16 (Homo sapiens) + Guanine nucleotide-binding protein G(o) subunit alpha (Homo sapiens) (P09471 whole entry, looked up): as the sequence (P09471 whole entry, looked up) above
structure (smiles),measurement,setting,value
O=C(OCC1O[C@@H](OC(=O)c2cc(O)c(O)c(O)c2)[C@@H](OC(=O)c2cc(O)c(O)c(O)c2)[C@@H](OC(=O)c2cc(O)c(O)c(O)c2)[C@@H]1OC(=O)c1cc(O)c(O)c(O)c1)c1cc(O)c(O)c(O)c1 (some centres undefined),outcome,[1],inactive
same,"fluorescence, percent of control (lower = inhibition)",[2],21.1%
same,"GTP binding, percent of control",[3],58.6%
same,outcome,[4],inactive
same,"GTP binding signal, raw median fluorescence (lower = inhibition) (MCF (arbitrary fluorescence units))",[5],145
same,outcome,[6],inactive
same,RGS16–Galpha-o binding response,[7],51.1%
same,RGS19–Galpha-o binding response,[8],-410%
same,RGS7–Galpha-o binding response,[9],20.5%
same,RGS8–Galpha-o binding response,[10],46.9%
same,inhibition,[11],-1.9% (inactive)
same,binding response (% of control),[12],35.2% (active)
same,response (percent of control binding),[13],-10.3% (active)
same,response (% of control binding),[14],29.8% (active)
same,binding response (% of control),[15],-1.02% (active)
same,response (percent of control binding),[16],46.8% [inhibitor] (active)
O=C(O)c1cccnc1SCc1ccccc1Cl,outcome,[1],inactive
same,"fluorescence, percent of control (lower = inhibition)",[2],103%
same,"GTP binding, percent of control",[3],119%
same,outcome,[4],inactive
same,"GTP binding signal, raw median fluorescence (lower = inhibition) (MCF (arbitrary fluorescence units))",[5],88.1
same,outcome,[6],inactive
O=C(COc1ncnc2cc([N+](=O)[O-])ccc12)NCCc1ccc(Cl)cc1,outcome,[1],inactive
same,"fluorescence, percent of control (lower = inhibition)",[2],36.6%
same,"GTP binding, percent of control",[3],78.8%
same,outcome,[4],inactive
same,outcome,[6],inactive
Cc1sc2nc3ccc(NCc4ccco4)nn3c(=O)c2c1C,outcome,[1],inactive
same,"GTP binding, percent of control",[3],57.4%
same,outcome,[4],inactive
same,outcome,[6],inactive
Cc1cc(C(=O)O)sc1CNCc1ccccc1Cl,outcome,[1],inactive
same,"fluorescence, percent of control (lower = inhibition)",[2],60.4%
same,"GTP binding signal, raw median fluorescence (lower = inhibition) (MCF (arbitrary fluorescence units))",[5],33.9
CC(C)Oc1ccc(/C=N/NC(=O)c2ccc(N(Cc3ccccc3)S(C)(=O)=O)cc2)cc1,outcome,[1],inactive
same,"fluorescence, percent of control (lower = inhibition)",[2],43.8%
same,"GTP binding, percent of control",[3],57.5%
same,outcome,[4],inactive
same,outcome,[6],inactive
O=C(O)c1ccccc1NCc1ccccc1Cl,outcome,[1],inactive
same,"fluorescence, percent of control (lower = inhibition)",[2],65.3%
same,"GTP binding, percent of control",[3],88.6%
same,outcome,[4],inactive
same,outcome,[6],inactive
COc1cc(SC#N)ccc1N=Cc1c(C)[nH]n(-c2ccc(C)c(C)c2)c1=O,outcome,[1],inactive
same,"fluorescence, percent of control (lower = inhibition)",[2],44.7%
same,"GTP binding, percent of control",[3],83%
same,outcome,[4],inactive
same,outcome,[6],inactive
O=C(O)c1ccc(COc2ccccc2Cl)o1,outcome,[1],inactive
same,"fluorescence, percent of control (lower = inhibition)",[2],73.5%
same,"GTP binding, percent of control",[3],96.7%
same,outcome,[4],inactive
same,outcome,[6],inactive
O=C(NC1CCCCC1)c1cc([N+](=O)[O-])[nH]n1,outcome,[1],inactive
same,"fluorescence, percent of control (lower = inhibition)",[2],37.3%
same,"GTP binding, percent of control",[3],80.1%
same,outcome,[4],inactive
same,outcome,[6],inactive
COc1cc(/C=N/Nc2nnc3c(n2)[nH]c2ccccc23)ccc1O,outcome,[1],inactive
same,"fluorescence, percent of control (lower = inhibition)",[2],33.9%
same,"GTP binding, percent of control",[3],79.1%
same,outcome,[4],inactive
same,outcome,[6],inactive
O=C(C#Cc1ccc(F)cc1)c1ccc([N+](=O)[O-])cc1,"fluorescence, percent of control (lower = inhibition)",[2],39.2%
same,"GTP binding, percent of control",[3],142%
same,outcome,[4],inactive
same,"GTP binding signal, raw median fluorescence (lower = inhibition) (MCF (arbitrary fluorescence units))",[5],48.4
same,outcome,[6],inactive
O=C(O)c1cc(Sc2ccc(Cl)cc2)nc2ccccc12,"fluorescence, percent of control (lower = inhibition)",[2],55.8%
same,"GTP binding, percent of control",[3],81.1%
same,outcome,[4],inactive
same,"GTP binding signal, raw median fluorescence (lower = inhibition) (MCF (arbitrary fluorescence units))",[5],29
same,outcome,[6],inactive
CCC(C(=O)NC1CCCC1)N(C(=O)Cn1nnc(-c2ccc(C)o2)n1)c1cnc2ccccc2c1 (centres undefined),outcome,[1],inactive
same,"GTP binding, percent of control",[3],60.1%
same,outcome,[4],inactive
same,"GTP binding signal, raw median fluorescence (lower = inhibition) (MCF (arbitrary fluorescence units))",[5],194
same,outcome,[6],inactive
O=C(NNC(=S)NCc1ccc(Cl)cc1)c1ccc(Br)o1,outcome,[1],inactive
same,"fluorescence, percent of control (lower = inhibition)",[2],28.8%
same,"GTP binding, percent of control",[3],74.4%
same,outcome,[4],inactive
same,outcome,[6],inactive
